Sfp PPTase inh: qHTS Assay for Inhibitors of Bacillus subtilis Sfp phosphopantetheinyl transferase (PPTase) | AID 1490, 2009 | 4'-phosphopantetheinyl transferase ffp (Bacillus subtilis), Q9F4F7 | Biochemical Sfp PPTase activity, qHTS | Potency, µM, inactives show largest response in the series, negative = inhibition, hits mostly inhibitors | 3.5% of 310,000 active;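 also: the enzyme is Sfp with the accession as filed and its product quenches rhodamine fluorescence; 0% = enzyme reaction without inhibitor and -100% = no enzyme wells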
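Fluorescence-quenching assay: 15 nM Sfp-PPTase preincubated 15 min at room temperature with compound, then 5 uM rhodamine-CoA and 12.5 uM BHQ-2-labelled YbbR peptide added. Fluorescence (ex 525/em 598 nm) read at start and after 30 min; difference gives rate.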
G9a block: qHTS Assay for Inhibitors of Histone Lysine Methyltransferase G9a. Histone-lysine N-methyltransferase EHMT2 (Homo sapiens), Q96KQ7. G9a H3K9 monomethylation, AlphaScreen, 2 h. Potency, µM (top dose mostly 102 µM), for inactives: at the highest dose activity, negative = inhibition, hits mostly inhibitors. 8.8% of 350,000 active. AID 504332, 2011; also: % is scaled to controls: 0 for no effect and ±100 for the full control effect; nearly all actives have a fitted effect of over 75% in size
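Chemiluminescent proximity detection of H3K9 monomethylation, read after 10 min bead incubation in the dark. Reaction: 20 nM G9a, 500 nM biotin-H3K9 peptide, 20 uM SAM cofactor, 2 h, room temperature, following 15 min enzyme-compound preincubation.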
HP1b chromo inh: HTS for Inhibitors of HP1-beta Chromodomain Interactions with Methylated Histone Tails; Chromobox protein homolog 1 (Homo sapiens), P83916; AlphaScreen HP1-beta / biotin-H3K9me3 peptide binding; Potency, µM (doses to about 114 µM), for the others: at the top dose activity change, negative = inhibition, actives largely listed as inhibitors; 0.56% of 390,000 active; AID 540317, 2011; also: nearly all actives have a fitted effect of over 70% in size
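Compound inhibition of the preformed complex between 50 nM HP1-beta and 50 nM biotinylated H3K9me3 peptide was read by AlphaScreen. Buffer was PBS pH 7.4 with 0.01% Tween-20. Incubations ran 30 min at room temperature, with 10 ug/mL donor/acceptor beads.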
JMJD2A Tudor inh: qHTS Assay for Inhibitors of JMJD2A-Tudor Domain | AlphaScreen JMJD2A-Tudor / H3K4me3 peptide binding | Potency, µM (series often up to 114 µM), without a hit: at the top dose activity change, negative = inhibition, hits mostly inhibitors | 4.4% of 390,000 active; also: % is scaled to controls: 0 for no effect and ±100 for the full control effect; nearly all actives have a fitted effect of over 50% in size
Target sequence (O75164 whole entry, looked up, the tested form may be a part): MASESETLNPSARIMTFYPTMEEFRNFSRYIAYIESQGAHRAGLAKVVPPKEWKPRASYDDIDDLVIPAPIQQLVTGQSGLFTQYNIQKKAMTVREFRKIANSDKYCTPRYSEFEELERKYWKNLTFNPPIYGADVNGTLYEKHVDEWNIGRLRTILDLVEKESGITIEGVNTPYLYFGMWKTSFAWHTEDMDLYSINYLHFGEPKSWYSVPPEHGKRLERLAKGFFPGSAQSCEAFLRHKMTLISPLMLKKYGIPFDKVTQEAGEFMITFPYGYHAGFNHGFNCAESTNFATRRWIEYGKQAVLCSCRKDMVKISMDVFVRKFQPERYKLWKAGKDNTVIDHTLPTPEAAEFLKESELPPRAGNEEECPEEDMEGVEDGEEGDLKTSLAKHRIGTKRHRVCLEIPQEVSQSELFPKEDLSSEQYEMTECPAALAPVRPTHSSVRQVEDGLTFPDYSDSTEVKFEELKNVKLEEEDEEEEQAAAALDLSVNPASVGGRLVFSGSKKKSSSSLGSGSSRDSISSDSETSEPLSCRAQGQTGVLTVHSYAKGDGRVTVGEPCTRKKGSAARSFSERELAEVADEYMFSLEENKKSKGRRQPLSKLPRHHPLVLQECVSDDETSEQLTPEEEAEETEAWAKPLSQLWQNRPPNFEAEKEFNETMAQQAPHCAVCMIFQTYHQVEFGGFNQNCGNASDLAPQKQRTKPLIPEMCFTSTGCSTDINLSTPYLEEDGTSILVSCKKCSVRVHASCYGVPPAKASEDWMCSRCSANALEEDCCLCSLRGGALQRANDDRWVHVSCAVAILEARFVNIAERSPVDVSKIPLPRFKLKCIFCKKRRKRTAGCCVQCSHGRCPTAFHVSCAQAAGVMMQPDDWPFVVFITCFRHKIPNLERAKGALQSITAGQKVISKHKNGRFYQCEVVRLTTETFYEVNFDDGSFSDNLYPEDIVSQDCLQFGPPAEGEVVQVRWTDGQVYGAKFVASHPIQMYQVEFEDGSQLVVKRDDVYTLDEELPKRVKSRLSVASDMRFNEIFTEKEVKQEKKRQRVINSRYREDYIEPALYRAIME
BAZ2B block: qHTS Assay for Inhibitors of BAZ2B; Bromodomain adjacent to zinc finger domain protein 2B (Homo sapiens), Q9UIF8; AlphaScreen BAZ2B-H3K14Ac peptide displacement; Potency, µM (titrated, usually from 114 µM), inactives show top-dose activity change, negative = inhibition, usual class: inhibitors; 4.4% of 360,000 active; also: % is scaled to controls: 0 for no effect and ±100 for the full control effect; nearly all actives have a fitted effect of over 60% in size
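Multi-concentration screen (max 110 uM) measuring displacement of acetylated histone H3 peptide from BAZ2B by AlphaScreen, using 50 nM protein, 50 nM peptide and 10 ug/mL streptavidin donor plus Ni-chelate acceptor beads.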
L3MBTL1 block: qHTS Assay for the Inhibitors of L3MBTL1; AlphaScreen L3MBTL1–H3K9me1 peptide binding; Lethal(3)malignant brain tumor-like protein 1 (Homo sapiens), Q9Y468; Potency, µM (titrated, usually from 57.1 µM), for the others: at the highest dose activity, negative = inhibition, usual class: inhibitors; 0.66% of 230,000 active; AID 485360, 2010; also: % is scaled to controls: 0 for no effect and ±100 for the full control effect; nearly all actives have a fitted effect of over 60% in size
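Read-out is AlphaScreen signal from streptavidin donor and nickel chelate acceptor beads (10 ug/mL final each) bridging L3MBTL1 (50 nM) and biotinylated K9-monomethylated H3(1-15) peptide (75 nM), after 30 min compound exposure at room temperature.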
* marks the source's active call; other numbers are inactive results; u = inconclusive; x = no result shown; [ ] = remark or other dose. An excerpt weighted towards active compounds, which were near 12% of everything screened. Calls follow the shape of the dose curve; as a rule, active = well fitted curve in the direction sought with a large enough effect; inconclusive = small, poorly fitted or top-dose-only effect, or another doubt; inactive = no such curve, though single readings can be large; an effect the other way counts as inactive or inconclusive. Potency is read from the fitted curve at half-maximal effect.

SMILES	Sfp PPTase inh	G9a block	HP1b chromo inh	JMJD2A Tudor inh	BAZ2B block	L3MBTL1 block
Cc1cccc(C)c1NC(=O)Nc1cccs1	56µM*	50µM*	7%	-8%	-3%	x
COc1cc(NS(=O)(=O)c2ccc(NC(=S)NC(=O)c3ccco3)cc2)ncn1	-11%	50µM*	16%	-3%	-20%	3%
CC1(C)CC=C(O[Si](C)(c2ccccc2)c2ccccc2)CC1	14%	x	x	x	x	x
COc1ccc(/C=C/C(=O)c2ccncc2)c2ccccc12	u	u	38%	56µM*	-38%	-5%
Cc1cc(N2Cc3ccccc3C2)ccc1C=O	16%	50µM*	-7%	-17%	-21%	-1%
CCCCSc1nc2c([nH]1)c(=O)n(C)c(=S)n2C	x	x	23%	-8%	x	x
CCOC(=O)Cc1ccc(NC(=O)n2ncc3cc(Cl)ccc32)cc1	x	-32%[59 µM]	23%	-8%	u	x
CCOC(=O)C1=C(C)Nc2ccccc2S1	50µM*	x	u	u	40µM*	x
Cc1cc(=O)oc2cc(OCC(=O)N3CCN(C(=O)c4ccco4)CC3)ccc12	12%	9%	48%	0%	5%	x
O=C(Nc1ccc2c(c1)OCO2)C1CCN(Cc2cc3c(cc2O)OCO3)CC1	6%	32µM*	u	u	-36%	x
COc1ccccc1OCC(=O)N/N=C/C=C/c1ccc([N+](=O)[O-])o1	0%	-13%[59 µM]	9%	u	-32%	-15%
CC1=C/C(=C\c2ccc3c(c2)OCO3)C(=O)S1	-25%	25µM*	-11%	u	u	-11%
O=C(COc1ccc(Cl)cc1)OCc1csc(Nc2ccccc2)n1	-13%	10µM*	19%	-23%	-29%	5%
CSc1ncccc1C(=O)OCC(=O)NCCc1ccccc1	x	x	37%	5%	x	4%
O=[N+]([O-])c1cccc(C2CC(c3ccccc3)=NN2c2ccccc2)c1 (stereo not given)	1%	32µM*	u	28µM*	u	-28%
COc1ccc(C(=O)Nc2cccc(/C=C(\CCC(=O)O)c3nc4ccccc4s3)c2)cc1	-4%	-3%[12.7 µM]	32µM*	-29%[11.4 µM]	79µM*	x
CC(C)CCn1c(SC(C)C#N)nc2ccccc2c1=O (stereo not given)	x	x	54%[57 µM]	45%[57.1 µM]	x	x
Cc1ccc2c(c1)-c1nc(-c3ccc4c(c3)NC(=O)CO4)cc(-c3ccc(Cl)cc3)c1CO2	x	2%[59 µM]	34%	0%	-16%	x
Cc1ccc(NC(=O)CSc2nnc(COc3ccc(Cl)cc3)o2)c(C)c1	x	-6%[59 µM]	28%	7%	-2%	x
CCN1C(=O)/C(=C\C=C2/C=CC=CN2CC)SC1=S	u	10µM*	40µM*	u	22µM*	u
O=C(O)c1ccccc1NC(=O)C1C2C=CC(C2)C1C(=O)O (stereo not given)	20µM*	u	12%	-10%	-7%	7%
COc1cccc(/C=N/NC(=O)c2cc3cc([N+](=O)[O-])ccc3s2)c1O	u	u	u	63µM*	22µM*	u
OC[C@@H]1O[C@@H](O)[C@H](O)[C@H](O)[C@@H]1O	17%	x	x	x	x	x
Cc1cccc(C(=O)N=c2c(C#N)cc3c(=O)n4cccc(C)c4nc3n2Cc2ccco2)c1	28µM*	-51%	12%	u	1%	x
Cc1cc(N(C)N)nc(NC(=O)NS(=O)(=O)c2ccccc2Cl)n1	9%	18%	25%[57 µM]	28µM*	28µM*	x
SMILES	Sfp PPTase inh	G9a block	HP1b chromo inh	JMJD2A Tudor inh	BAZ2B block	L3MBTL1 block
COC(=O)c1ccc(C2/C(=C(/O)c3ccc(OC)cc3)C(=O)C(=O)N2Cc2ccco2)cc1 (stereo not given)	22µM*	45µM*	22%	u	u	-2%
CCOC(=O)c1c(C)[nH]c(CCC(=O)Nc2ccc(Cl)cc2C)c1C	x	7%[59 µM]	21%[57 µM]	-8%	3%	x
COC(=O)c1cccc(/C=N/NC(N)=S)c1O	17%	-1%	34%	u	4.5µM*	u
Cn1cc(CN2C[C@H]3CC[C@H]2C3)c(-c2ccccc2F)n1	25%	-3%	54%	-10%	-2%	1%
CC(=O)Nc1cc(C(=O)O)ccc1S(=O)(=O)c1ccc(C)cc1	1%	50µM*	20%	-20%	2%	4%
Cc1cc(C)n(-c2ncccc2[N+](=O)[O-])n1	-6%	x	3%	-5%	0%	15%
Cc1cc(O)c(C(C)C)cc1N=Cc1ccc([N+](=O)[O-])cc1	x	x	50µM*	45µM*	x	x
COc1cc(C2CC(=O)Nc3c2c(=O)n(C)c2ncnn32)cc(OC)c1OC (stereo not given)	x	-31%[59 µM]	10%	-12%	-24%	x
CCOc1ccc(/C=C2\SC(=S)N(CC(=O)NCCCN3CCOCC3)C2=O)cc1	-8%	u	-25%	u	-31%	x
COc1ccc(C(=O)Nc2nc(-c3cccs3)cs2)cc1	u	-28%[59 µM]	17%	-28%	-37%	x
CSc1ccc(C2NC(=O)c3ccccc3N2)cc1 (stereo not given)	x	x	22%	-6%	x	x
O=c1c2ncn([C@@H]3O[C@@H]4COP(=O)(O)O[C@H]4[C@H]3O)c2nc2[nH]c(-c3ccccc3)cn12	22%	x	x	x	x	x
Cc1ccc(/C=C(\C#N)C(=O)NCc2ccco2)o1	50µM*	u	45%	-2%	5%	x
c1cncc(CSc2nnc(-c3cccnc3)n2Cc2ccco2)c1	16%	3%	x	x	0%	3%
CC(C)(C)C1CCC(=NNC(=O)C(=O)NC2CCCCC2)CC1 (stereo not given)	-21%	u	15%	79µM*	-34%	-7%
CC(C)CN(C(=O)CSc1nnc(-c2ccco2)o1)c1c(N)n(Cc2ccccc2)c(=O)[nH]c1=O	79µM*	-29%	6%	-35%	-2%	-1%
CCOC(=O)CSc1nc2c(c(-c3ccc(C)o3)c1C#N)CCCC2	14µM*	u	8%	10%	-17%	26%
CC(C)(C)c1nnc(NC(=O)C2CC(=O)N(CCc3ccc(F)cc3)C2)s1 (stereo not given)	u	32µM*	-16%	-16%	8%	x
C=CCn1c(=O)c(CCC(=O)Nc2ccc(N3CCOCC3)cc2)nc2cc(C(F)(F)F)ccc21	4%	x	-21%	35µM*	-8%	x
